# Assay results published in PubChem BioAssay (NCATS).
# Inconclusive results are not listed. A call without a number means that no potency is given here. The source made the active and inactive calls. Calls follow the shape of the dose curve; as a rule, active = well fitted inhibition curve with a large enough effect; inconclusive = small, poorly fitted or top-dose-only effect; inactive = no such curve, though single readings can be large or run the other way.
# Test: Primary qHTS for small molecule stabilizers of the endoplasmic reticulum resident proteome: Secreted ER Calcium Modulated Protein (SERCaMP) assay (AID 1508630)
# Details: SH-SY5Y GLuc-SERCaMP (Gaussia luciferase released on ER calcium loss) secretion, thapsigargin, luminescence; series mostly up to 38.4 µM
# In short: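 The SH-SY5Y reporter protocol was run at 3 concentrations up to 38.3 uM (primary) or 11 concentrations (follow-up): 16 h compound, 100 nM thapsigargin for 4 h, then extracellular luciferase luminescence.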
row,Structure (SMILES),Potency
1,CC(=O)OCC(=O)[C@@]1(O)CC[C@H]2[C@@H]3CCC4=CC(=O)C=C[C@]4(C)[C@@H]3[C@@H](O)C[C@@]21C,inactive
2,COc1ccc2c(c1)CC[C@H]1[C@@H]2CC[C@]2(C)[C@@H](NCCCCCCN3C(=O)C=CC3=O)CC[C@H]12,inactive
3,CN[C@H]1[C@@H](O[C@@H]2[C@H](O[C@@H]3[C@@H](O)[C@@H](O)[C@@H](N=C(N)N)[C@@H](O)[C@@H]3N=C(N)N)O[C@H](C)[C@@]2(O)C=O)O[C@@H](CO)[C@@H](O)[C@H]1O,inactive
4,FC(F)(F)c1ccc(C=Cc2nc(COc3ccc(CCCCn4ccnn4)cc3)co2)cc1,inactive
